sEH inhibitor: inhibitors of human soluble epoxide hydrolase | recombinant human sEH enzymatic activity assay | inhibition, % at 2 µM | actives 0.34% (n = 91,000) | AID 707; in the data active = inhibition above about 80%
Target sequence (P34913 whole entry, looked up): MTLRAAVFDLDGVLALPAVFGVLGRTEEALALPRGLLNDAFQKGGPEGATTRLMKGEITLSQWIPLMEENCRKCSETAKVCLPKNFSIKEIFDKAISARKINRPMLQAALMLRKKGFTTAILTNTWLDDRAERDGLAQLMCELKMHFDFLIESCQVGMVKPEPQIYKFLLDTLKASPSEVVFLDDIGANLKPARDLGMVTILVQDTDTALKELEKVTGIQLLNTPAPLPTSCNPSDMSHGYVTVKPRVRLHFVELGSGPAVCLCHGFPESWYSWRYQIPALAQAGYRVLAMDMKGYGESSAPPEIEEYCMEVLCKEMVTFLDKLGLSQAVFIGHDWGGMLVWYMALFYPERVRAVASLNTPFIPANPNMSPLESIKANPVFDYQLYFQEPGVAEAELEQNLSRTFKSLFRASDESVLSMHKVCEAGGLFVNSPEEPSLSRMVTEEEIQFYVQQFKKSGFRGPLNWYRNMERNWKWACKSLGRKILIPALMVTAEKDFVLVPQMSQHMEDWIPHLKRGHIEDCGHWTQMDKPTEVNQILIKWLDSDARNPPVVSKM
CYP2C19 activ: activators of human cytochrome P450 2C19; P33261; recombinant CYP2C19, luciferin-H EGE luminescence; stronger effect = higher value; 0 = fully inhibited enzyme, 1 = untreated enzyme; activation factor at 5 µM; 96,000 tested, under 10 active;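 active = activation factor of at least 2 at 5 µM in the primary screen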
CYP2C19 inh: blocks human cytochrome P450 2C19; actives 21% (n = 96,000); CYP2C19 Supersomes, luciferin-H EGE luminescence, 30 min; inhibition, % at 5 µM; AID 778; P33261;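 active = CYP2C19 inhibition above a set limit at 5 µM in the primary screen, cut at about 50% in these data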
sEH activator: increases human soluble epoxide hydrolase activity; activation, % at 2 µM; actives 0.04% (n = 91,000); P34913; AID 717; purified human sEH enzymatic activity, activator screen; in the data active = activation above about 37%
CYP2C9 activ: CYP2C9 (human) activation | P11712 | recombinant CYP2C9, luciferin-H conversion, luminescence; stronger effect = higher value; factor 1 = untreated enzyme, 0 = blocked | activation factor at 5 µM | actives 1.4% (n = 96,000);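 active = activation factor of 2 or more for CYP2C9 at a 5 µM dose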
CYP2C9 inhib: inhibitors of human CYP2C9; P11712; CYP2C9 Supersomes, luciferin-H conversion, luminescence; inhibition, % at 5 µM; actives 20% (n = 96,000); AID 777;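 active = blocking of liver enzyme CYP2C9 beyond about 50% at 5 µM, limit read from the data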
Hits are given with their value; – = inactive; · = not tested or not shown. Compounds with a hit are over-represented: about 27% of the library has one in this group of screens.

SMILES	sEH inhibitor	CYP2C19 activ	CYP2C19 inh	sEH activator	CYP2C9 activ	CYP2C9 inhib
CCNC(=O)COc1ccc2ccccc2c1	–	–	–	–	–	–
O=C1CC(c2ccccc2)CC(O)=C1C=NCCN1CCN(C(=O)Nc2ccccc2)CC1 (stereo unspecified)	–	–	–	–	–	–
O=C(NC1CCCCC1)C(c1ccncc1)N(Cc1ccc2c(c1)OCO2)C(=O)c1cnsn1 (stereo unspecified)	–	·	·	–	·	·
CC(Sc1ccccc1)C(=O)Nc1ccc(S(=O)(=O)N2CCOCC2)cc1 (stereo unspecified)	–	–	–	–	–	–
COC(=O)CNC(=O)CNC(=O)Nc1ccccc1	–	–	–	–	–	–
Cc1ccc(C)c(NC(=O)CSc2nc3c(c(=O)n2C)SC(C)C3)c1 (stereo unspecified)	·	–	–	·	–	65.5
CCOC(=O)c1c(-c2ccc(C)o2)csc1NC(=O)CN(C)CC(=O)Nc1ccc(C)cc1	–	–	68.9	–	–	95.8
Cc1cc(C#N)c(C)n1-c1cc(C(F)(F)F)ccc1N1CCOCC1	–	–	99	–	–	–
C=CCNCc1cccn1-c1ccccc1	–	–	–	–	–	–
O=[N+]([O-])c1ccc2c(c1Nc1ccccc1)=NC1(CCCCC1)N=2	–	–	–	–	–	53
COc1ccccc1NC(=S)NNC(=O)c1nn(C)cc1Cl	–	–	57	–	–	–
CCN(CCC(=O)Nc1ccc(Br)c(C)c1)Cc1ccccc1	–	–	–	–	–	64
COc1ccc(C(C(=O)NC2CCCCC2)N(CC2CCCO2)C(=O)CNC(=O)c2ccco2)cc1 (stereo unspecified)	–	–	–	–	–	–
COc1cccc2c(=O)n(CC(=O)Nc3ccccc3F)ccc12	–	–	–	–	–	–
COc1cc2c(cc1OC)CN(S(=O)(=O)c1ccc3c(c1)OCCO3)CC2	–	–	95	–	–	–
CCCc1cc(=O)n2[nH]c(Cc3ccccc3)nc2n1	–	–	–	–	–	–
COc1ccc(CNC(=O)C2CSC(=O)C2)cc1 (stereo unspecified)	–	–	–	–	–	–
CC(=O)c1cc(F)c(N2CCN(CCC#N)CC2)cc1C	–	·	·	–	·	·
CCNc1nc(OC)nc(Oc2ccc(=O)n(-c3ccccc3)n2)n1	–	–	–	–	–	–
COc1ccc(Cl)cc1NC(=O)CC(C)=O	–	–	–	–	3.6	–
COc1ccc(Cl)cc1NC(=O)N1CCN(S(C)(=O)=O)CC1	–	–	–	–	–	–
CN(C)c1ccc(Nc2nc(-c3cccnc3)cs2)cc1	·	–	81	·	–	–
O=S(=O)(c1ccc(F)cc1)n1ccc(-c2cccc(OCc3c(F)cccc3Cl)c2)n1	–	–	–	–	–	88
CC(=O)CC(=O)Nc1ccccc1NC(C)=O	–	–	–	–	–	–
COc1ccc(C(O)P(=O)(OC2CCCCC2)c2ccc(N(C)C)cc2)cc1OC (stereo unspecified)	–	–	55.9	–	–	–
SMILES	sEH inhibitor	CYP2C19 activ	CYP2C19 inh	sEH activator	CYP2C9 activ	CYP2C9 inhib
CCOC(=O)C1C(=O)NC(c2ccccc2)=NC1c1ccc(Cl)cc1 (stereo unspecified)	–	–	57	–	–	–
Cc1ccc(C)c(NS(=O)(=O)c2cc(C(=O)NCc3ccco3)ccc2C)c1	–	–	60.5	–	–	82.9
COC(=O)c1ccccc1NC(=O)NCc1ccc2c(c1)OCO2	–	–	52.2	–	–	–
Cc1ccc(C(=O)CCNc2ccc(Cl)cc2)o1	–	–	91.6	–	–	–
Cc1ccc2c(c1)cc(CN(Cc1ccc3c(c1)OCO3)C(=O)c1cnccn1)c1nnnn12	–	–	–	–	–	–
Cn1c(SCC(=O)c2ccccc2)nc2cccnc21	–	–	72	–	–	–
CC(=O)Nc1sc(NC(=O)c2ccc(C)cc2)nc1-c1cccs1	–	·	·	–	·	·
C=CC(O)Cc1c(C)n[nH]c1C (stereo unspecified)	–	–	–	–	–	–
C=C(C)CSC1=C(C#N)C(c2ccccc2Cl)CC(=O)N1 (stereo unspecified)	–	–	58	–	–	70
Cc1sc2ncnc(N3CCN(CCOc4ccc(Cl)cc4)CC3)c2c1C	–	–	96.7	–	–	99.0
Cn1c(NCC(O)CO)nc2c1c(=O)n(Cc1ccc(Cl)c(Cl)c1)c(=O)n2C (stereo unspecified)	·	–	–	·	–	–
N#CCCN(Cc1cccnc1)C(=O)c1ccc(S(=O)(=O)N2CCOCC2)cc1	·	–	–	·	–	–
CC(C)(C)C(=O)Nc1ccc(C(=O)N/N=C/c2ccccc2OC(=O)c2ccccc2)cc1	–	–	64	–	–	–
CCn1c(SCC(=O)Nc2cc(C)on2)nc2c(c1=O)SC(C)C2 (stereo unspecified)	–	–	–	–	–	62
CCOC(=O)CSC1=Nc2ccccc2C2=NC(CC(=O)NCc3ccccc3)C(=O)N12 (stereo unspecified)	–	–	–	–	–	57
COc1ccc2cc(C(=O)c3ccccc3)c(=O)oc2c1	–	–	92	–	–	–
O=C(NCCc1c[nH]c2ccccc12)Nc1ccccc1	–	–	91.2	–	–	–
c1ccc(C2OC3c4cccc5cccc(c45)C3N2c2ccccc2)cc1 (stereo unspecified)	–	·	·	–	·	·
Cc1cccc(C2(c3cccc(C)c3)OC(=O)c3ccccc32)c1	–	–	–	–	–	62
Cc1cccc(-c2c3c(=O)n(C)c(=O)n(C)c3c3nnc4ccccc4n23)c1	–	·	·	–	·	·
Cc1cccc(Cn2cnc3c(nnn3Cc3ccc(F)cc3)c2=O)c1	–	–	58	–	2.5	–
NC(=O)C1CC(=O)N(Cc2ccc3c(c2)OCO3)C(=Nc2ccccc2)S1 (stereo unspecified)	–	–	96	–	–	52
COC(=O)c1sc(N)nc1C(C)(C)C	–	–	–	–	–	–
O=C(NC1CCCCC1)C(c1ccc2ncccc2c1)N(Cc1ccc(F)cc1)C(=O)c1ccc2c(c1)OCCO2 (stereo unspecified)	–	–	–	–	–	–
CC1(NC(=O)c2cc(S(=O)(=O)N3CCCCC3)ccc2Cl)CCS(=O)(=O)C1 (stereo unspecified)	–	–	–	–	–	–
SMILES	sEH inhibitor	CYP2C19 activ	CYP2C19 inh	sEH activator	CYP2C9 activ	CYP2C9 inhib
O=C(NNC(=O)C1CCCCC1)C(=O)NC1CCCCC1	–	–	–	–	–	–
c1ccc(N=P(c2nc3ccccc3o2)(N2CCOCC2)N2CCOCC2)cc1	–	–	–	–	–	–
CN(C)/C=C(/C(=O)c1ccc(Cl)cc1Cl)S(=O)(=O)c1ccccc1	–	–	–	–	–	63
O=C(CC1C(=O)NCCN1C(=O)Nc1ccccc1)Nc1ccc2c(c1)OCO2 (stereo unspecified)	–	–	–	–	–	–
O=C(N/N=C/c1cccc(O)c1)c1csc2ccccc12	84.0	–	–	–	–	–
CCN(CC)c1cc2nc(C)n(Cc3ccccc3)c(=O)c2cc1NC(=O)C1CC1	–	·	·	–	·	·
COc1ccc(NCc2nnc(SCC(=O)Nc3cc(C)cc(C)c3)o2)cc1	–	–	–	–	–	–

High-throughput results deposited in PubChem BioAssay by several laboratories.
